Reference: PubChem BioAssay (EPA / NIEHS)
Inconclusive results are not listed. The source made the active and inactive calls. Rule for the calls: active = hit-call score of the fitted dose curve at least 0.9, where 1 is the maximum; inconclusive = response in the unintended direction; inactive = score below 0.9.

Target: Androgen receptor (Homo sapiens) (UniProt P10275)
Assay: ATG_AR_TRANS: Attagene TRANS-FACTORIAL HepG2 Assay for human Androgen Receptor (AR) (AID 2282973)
Settings: HepG2 Attagene TRANS-FACTORIAL AR reporter transcription
In short: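 Transfected HepG2, 24 h treatment, chimeric NR-Gal4 driving GAL4-UAS reporters. mRNA induction by RT-PCR/capillary electrophoresis fluorescence; DMSO as negative control and baseline.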

Chain of Androgen receptor (Homo sapiens) (P10275 whole entry, looked up): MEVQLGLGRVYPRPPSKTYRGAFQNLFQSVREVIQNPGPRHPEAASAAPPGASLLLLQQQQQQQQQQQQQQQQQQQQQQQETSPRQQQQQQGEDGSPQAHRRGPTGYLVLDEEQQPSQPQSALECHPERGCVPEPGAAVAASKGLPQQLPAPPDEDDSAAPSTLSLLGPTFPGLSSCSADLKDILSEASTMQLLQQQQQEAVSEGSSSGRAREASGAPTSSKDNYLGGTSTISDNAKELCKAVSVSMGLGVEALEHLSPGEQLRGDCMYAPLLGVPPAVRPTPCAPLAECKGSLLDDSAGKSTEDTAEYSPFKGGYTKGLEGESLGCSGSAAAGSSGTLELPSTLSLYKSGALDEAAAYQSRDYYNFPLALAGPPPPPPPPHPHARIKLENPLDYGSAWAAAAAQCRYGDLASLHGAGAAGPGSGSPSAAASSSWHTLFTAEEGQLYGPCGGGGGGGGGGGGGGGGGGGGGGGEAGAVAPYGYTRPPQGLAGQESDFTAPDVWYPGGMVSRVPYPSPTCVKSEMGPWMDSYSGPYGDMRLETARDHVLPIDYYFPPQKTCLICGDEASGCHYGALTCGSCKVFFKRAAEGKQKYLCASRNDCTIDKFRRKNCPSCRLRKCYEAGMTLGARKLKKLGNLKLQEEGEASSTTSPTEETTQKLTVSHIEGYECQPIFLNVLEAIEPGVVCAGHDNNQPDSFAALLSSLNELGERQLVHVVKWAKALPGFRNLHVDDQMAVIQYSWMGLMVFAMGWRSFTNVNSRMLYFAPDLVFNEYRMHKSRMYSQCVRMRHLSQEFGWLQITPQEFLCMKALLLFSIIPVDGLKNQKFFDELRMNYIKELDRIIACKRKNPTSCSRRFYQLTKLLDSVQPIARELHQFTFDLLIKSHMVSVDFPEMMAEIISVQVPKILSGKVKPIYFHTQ

| SMILES | outcome |
| --- | --- |
| CCOC(=O)[C@@H](C)Oc1ccc(Oc2nc3ccc(Cl)cc3o2)cc1 | inactive |
| O=CN1CCOCC1 | inactive |
| CCSC(=O)N(CC(C)C)CC(C)C | inactive |
| CCCOCCOCCOCCO | inactive |
| Brc1cc(Br)c(Oc2c(Br)cc(Br)c(Br)c2Br)cc1Br | inactive |
| O=c1c(-c2ccc(O)cc2)coc2cc(O)cc(O)c12 | inactive |
| CCCCCCCCCC(=O)O | inactive |
| Oc1cc2ccccc2cc1O | inactive |
| O=S(=O)(O)C(F)(F)C(F)(F)C(F)(F)C(F)(F)C(F)(F)C(F)(F)C(F)(F)C(F)(F)C(F)(F)C(F)(F)F | inactive |
| Cc1ccc(C2OC[C@@H]3OC(c4ccc(C)cc4)O[C@H]([C@H](O)CO)[C@@H]3O2)cc1 (some centres undefined) | inactive |
| C=CC(=C)CCCC(C)(C)OC(C)=O | inactive |
| Nc1ccc(N)c2c1C(=O)c1ccccc1C2=O | inactive |
| CCCCC/C=C\CCC=O | inactive |
| CC(C)(c1ccc(O)cc1)c1ccc(O)cc1 | inactive |
| CCC(O)CO (centres undefined) | inactive |
| CCc1c(C)cc(N)c(CC)c1N | inactive |
| CCCCCCCCCCCCOCCO | inactive |
| CC(O)COc1ccccc1 (centres undefined) | inactive |
| CC(C)(C)c1n[nH]c(=O)n(N)c1=O | inactive |
| Cc1nn(C)c(Oc2ccccc2)c1C=NOCc1ccc(C(=O)OC(C)(C)C)cc1 | inactive |

| SMILES | outcome |
| --- | --- |
| Nc1cc([N+](=O)[O-])ccc1Cl | inactive |
| CCCCCCCC1CCCC1=O (centres undefined) | inactive |
| O=C1OC(=O)C(F)(F)C1(F)F | inactive |
| CC1COCc2cc3c(cc21)C(C)(C)C(C)C3(C)C (centres undefined) | inactive |
| C=CCOC(=O)/C=C\C(=O)OCC=C | inactive |
| CCC(=O)C1CC(C(C)C)CC=C1C (centres undefined) | inactive |
| CN(C)Cc1ccccc1O | inactive |
| O=C1Cc2ccccc2N1c1c(Cl)cccc1Cl | inactive |
| CCC(C)(C)C1CCC(=O)CC1 | inactive |
| CCc1ccc(C(c2ccc(CC)cc2)C(Cl)Cl)cc1 | inactive |
| Oc1ccc(-c2ccccc2)c(Cl)c1 | inactive |
| CC(c1cc2ccccc2s1)N(O)C(N)=O (centres undefined) | inactive |
| C[N+](C)(CCCNS(=O)(=O)CCC(F)(F)C(F)(F)C(F)(F)C(F)(F)C(F)(F)C(F)(F)F)CC(=O)[O-] | inactive |
| COC(=O)C(F)(F)C(F)(F)C(F)(F)C(F)(F)C(F)(F)F | inactive |
| N#CSCSc1nc2ccccc2s1 | inactive |
| CCCCOCCOCCOCc1cc2c(cc1CCC)OCO2 | inactive |
| CCN(CC)CCOc1ccc(C(=C(Cl)c2ccccc2)c2ccccc2)cc1 | inactive |
| C=C(C)C1CC=C(C)C(=O)C1 (centres undefined) | inactive |
| CSc1ccc(Oc2ccc(S(N)(=O)=O)cc2CN(C)C)cc1C | inactive |
| Cc1nc(-c2ccc3c(c2)CCN(CCC2CCC(NC(=O)/C=C/c4ccc(F)cc4)CC2)CC3)no1 (centres undefined) | inactive |

| SMILES | outcome |
| --- | --- |
| CN(C)c1ccc(C(=C2C=CC(=[N+](C)C)C=C2)c2ccc(N(C)C)cc2)cc1 | inactive |
| CCCCCCCCCCCCCC[P+](CCCC)(CCCC)CCCC | inactive |
| c1ccc2[nH]c(-c3cscn3)nc2c1 | inactive |
| Cc1cc(NC(=O)C(=O)O)cc(C)c1Oc1ccc(O)c2c1CCC2 | inactive |
| O=C(Nc1ccc(Cl)cc1)Nc1ccc(Cl)c(Cl)c1 | inactive |
| C[C@]12CC[C@@H]3c4ccc(O)cc4C[C@@H](CCCCCCCCCS(=O)CCCC(F)(F)C(F)(F)F)[C@H]3[C@@H]1CC[C@@H]2O (some centres undefined) | inactive |
| Oc1cc2ccccc2c2ccccc12 | inactive |
| CCCCCCCCCCCCCCCCOS(=O)(=O)O | inactive |
| O=C(c1ccccc1)c1ccccc1 | inactive |
| COc1ccc2c(c1)c(CC(=O)O)c(C)n2C(=O)c1ccc(Cl)cc1 | inactive |
| O=C(c1ccc(O)cc1O)c1ccc(O)cc1O | inactive |
| CC1(C)C(=O)N(Br)C(=O)N1Br | inactive |
| NC(=NCCCCCCN=C(N)/N=C(\N)Nc1ccc(Cl)cc1)/N=C(\N)Nc1ccc(Cl)cc1 | inactive |
| O=C(O)Cn1c(=O)n(Cc2ccc(Br)cc2F)c(=O)c2ccc(Cl)cc21 | inactive |
| CCCN(C1CCN(C(=O)C2CCNCC2)CC1)[C@@H]1CCc2ccc(OC)cc2C1 | inactive |
| CCCN(CCC)C(=O)SCC | inactive |
| COc1cc(-c2nc(NC(=O)c3cc4cc(C)cc(C)c4n3CC(=O)O)sc2CCC2CCCCC2)c(OC)cc1Cl | inactive |
| CCCCCCCCCCCCc1ccccc1S(=O)(=O)O | inactive |
| COCC(C)OCC(C)OCC(C)O (centres undefined) | inactive |
